This passage reports log2 fold change results from the supplement of paper PMC10849652.

About 8,800 targets were measured; listed, in parts, are those with a hit and a random draw of the rest. About 0.5% of all pairs of compound and target were hits. A number with no mark means an inactive call.

Holding throughout (test): log2 fold change, soluble protein after heating vs DMSO (PISA); higher = thermal stabilisation; K562 lysate, 10 uM; active = over 0.2 and 3.5 SD of the protein, either way, in both replicates (recomputed)
Compound in assay [1]: CCCS(=O)(=O)Nc1ccc(F)c(C(=O)c2c[nH]c3ncc(Cl)cc23)c1F
The method in brief: (§1)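 Pellets of K562 cells were dounce-homogenised in PBS pH 7.4 with 1 mM MgCl2, and the crude extract was held at 1 mg/mL protein for a 30 min treatment with 10 μM compound. Aliquots were heated for 3 min over 48°C-58°C and pooled before NP-40 was added to 0.5% at 4°C. The supernatant from 21,000xg for 90 min was quantified by TMTpro 16plex LC-MS/MS with channel sums equalised. Values are reported from duplicates as log-two fold change in thermal stability relative to solvent controls.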

Compound in assay [2]: CC[C@@H]1C(=O)N(C)c2cnc(Nc3ccc(C(=O)NC4CCN(C)CC4)cc3OC)nc2N1C1CCCC1
The method in brief:
as §1

Compound in the next assay: CC[C@@H]1C(=O)N(C)c2cnc(Nc3ccc(C(=O)N[C@H]4CC[C@H](N5CCN(CC6CC6)CC5)CC4)cc3OC)nc2N1C(C)C [volasertib]
The method in brief: as §1

Compound in assay [3]: CCn1c(C(=O)N(C2CC2)C2CC2)cc2c3c(ncn3C)c(Nc3cc(C)n(C)n3)nc21
In a few lines: as §1

Compound in assay [4]: CCn1cc(-c2ccnc3[nH]c(-c4cccc(CN(C)C)c4)cc23)c(-c2ccc(NC(=O)N(C)C)cc2)n1
The method in brief:
as §1

Compound in assay [5]: CN1CCC(CNc2ccc3ncc(-c4cccc(OC(F)(F)F)c4)n3n2)CC1
In a few lines: as §1

Compound in another assay: CN1CCN(c2nc(C3=C(c4c[nH]c5ccccc45)C(=O)NC3=O)c3ccccc3n2)CC1 [sotrastaurin]
In a few lines:
as §1

Compound in the next assay: CN1CC[C@H](c2c(O)cc(O)c3c(=O)cc(-c4ccccc4Cl)oc23)[C@H](O)C1 [alvocidib]
In a few lines: as §1

Compound in another assay: CN1CCc2c(c3ccccc3n2Cc2ccc(C(=O)NO)cc2)C1 [Tubastatin A]
The method in brief: as §1

Compound in assay [6]: CNC(=O)C1=CC=CC=C1NC2=NC(=NC=C2Cl)NC3=C(C=C(C=C3)N4CCOCC4)OC
In a few lines: as §1

Compound in another assay: COC(=O)N[C@@H](C)CNc1nccc(-c2cn(C(C)C)nc2-c2cc(Cl)cc(NS(C)(=O)=O)c2F)n1 [encorafenib]
In a few lines:
as §1

Compound in assay [7]: COC(=O)[C@H](CCSC)NC(=O)C1=C(C=C(C=C1)NC[C@H](CS)N)C2=CC=CC=C2
In a few lines: as §1

Compound in assay [8]: COc1cc2nc(-c3cc(F)ccc3O)nc(N[C@@H]3CNC[C@H]3C(C)(C)O)c2cc1OC
The method in brief: as §1

Compound in the next assay: COc1cc(Nc2ncc3c(n2)-c2ccc(Cl)cc2C(c2c(F)cccc2OC)=NC3)ccc1C(=O)O [alisertib]
In a few lines:
as §1

Compound in another assay: COc1cc2ncnc(Nc3ccc(F)c(Cl)c3)c2cc1OCCCN1CCOCC1 [gefitinib]
In a few lines: as §1

Compound in the next assay: CCCS(=O)(=O)Nc1ccc(F)c(C(=O)c2c[nH]c3ncc(-c4ccc(Cl)cc4)cc23)c1F [vemurafenib]
In a few lines:
as §1

Compound in a further assay: CCN(CCCOc1ccc2c(Nc3cc(CC(=O)Nc4cccc(F)c4)[nH]n3)ncnc2c1)CCOP(=O)(O)O [barasertib]
In a few lines:
as §1

Compound in the next assay: CN1CCN(CCOc2cc(OC3CCOCC3)c3c(Nc4c(Cl)ccc5c4OCO5)ncnc3c2)CC1 [saracatinib]
In a few lines: as §1

Compound in the next assay: CNC(=O)c1ccc(Nc2ncc(C(F)(F)F)c(NCc3nccnc3N(C)S(C)(=O)=O)n2)cc1 [defactinib]
The method in brief: as §1

Compound in assay [9]: CNc1nc(-c2ccc3c(N)n[nH]c3c2)cc(N2C[C@@H](C(=O)NC3CCCCC3)CC[C@H]2C)n1
In a few lines: as §1

UniProt Q9H790, sequence (Q9H790 whole entry, looked up): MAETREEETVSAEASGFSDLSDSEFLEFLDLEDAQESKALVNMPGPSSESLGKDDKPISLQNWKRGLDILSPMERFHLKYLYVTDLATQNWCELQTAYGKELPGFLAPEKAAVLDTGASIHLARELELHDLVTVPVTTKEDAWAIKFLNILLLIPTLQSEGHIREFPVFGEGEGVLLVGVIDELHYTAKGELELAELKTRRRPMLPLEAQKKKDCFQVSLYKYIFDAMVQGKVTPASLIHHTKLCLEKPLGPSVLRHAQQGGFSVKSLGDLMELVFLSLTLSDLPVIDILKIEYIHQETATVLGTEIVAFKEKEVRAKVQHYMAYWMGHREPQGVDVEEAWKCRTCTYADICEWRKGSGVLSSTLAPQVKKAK
UniProt Q14517, sequence (Q14517 whole entry, looked up): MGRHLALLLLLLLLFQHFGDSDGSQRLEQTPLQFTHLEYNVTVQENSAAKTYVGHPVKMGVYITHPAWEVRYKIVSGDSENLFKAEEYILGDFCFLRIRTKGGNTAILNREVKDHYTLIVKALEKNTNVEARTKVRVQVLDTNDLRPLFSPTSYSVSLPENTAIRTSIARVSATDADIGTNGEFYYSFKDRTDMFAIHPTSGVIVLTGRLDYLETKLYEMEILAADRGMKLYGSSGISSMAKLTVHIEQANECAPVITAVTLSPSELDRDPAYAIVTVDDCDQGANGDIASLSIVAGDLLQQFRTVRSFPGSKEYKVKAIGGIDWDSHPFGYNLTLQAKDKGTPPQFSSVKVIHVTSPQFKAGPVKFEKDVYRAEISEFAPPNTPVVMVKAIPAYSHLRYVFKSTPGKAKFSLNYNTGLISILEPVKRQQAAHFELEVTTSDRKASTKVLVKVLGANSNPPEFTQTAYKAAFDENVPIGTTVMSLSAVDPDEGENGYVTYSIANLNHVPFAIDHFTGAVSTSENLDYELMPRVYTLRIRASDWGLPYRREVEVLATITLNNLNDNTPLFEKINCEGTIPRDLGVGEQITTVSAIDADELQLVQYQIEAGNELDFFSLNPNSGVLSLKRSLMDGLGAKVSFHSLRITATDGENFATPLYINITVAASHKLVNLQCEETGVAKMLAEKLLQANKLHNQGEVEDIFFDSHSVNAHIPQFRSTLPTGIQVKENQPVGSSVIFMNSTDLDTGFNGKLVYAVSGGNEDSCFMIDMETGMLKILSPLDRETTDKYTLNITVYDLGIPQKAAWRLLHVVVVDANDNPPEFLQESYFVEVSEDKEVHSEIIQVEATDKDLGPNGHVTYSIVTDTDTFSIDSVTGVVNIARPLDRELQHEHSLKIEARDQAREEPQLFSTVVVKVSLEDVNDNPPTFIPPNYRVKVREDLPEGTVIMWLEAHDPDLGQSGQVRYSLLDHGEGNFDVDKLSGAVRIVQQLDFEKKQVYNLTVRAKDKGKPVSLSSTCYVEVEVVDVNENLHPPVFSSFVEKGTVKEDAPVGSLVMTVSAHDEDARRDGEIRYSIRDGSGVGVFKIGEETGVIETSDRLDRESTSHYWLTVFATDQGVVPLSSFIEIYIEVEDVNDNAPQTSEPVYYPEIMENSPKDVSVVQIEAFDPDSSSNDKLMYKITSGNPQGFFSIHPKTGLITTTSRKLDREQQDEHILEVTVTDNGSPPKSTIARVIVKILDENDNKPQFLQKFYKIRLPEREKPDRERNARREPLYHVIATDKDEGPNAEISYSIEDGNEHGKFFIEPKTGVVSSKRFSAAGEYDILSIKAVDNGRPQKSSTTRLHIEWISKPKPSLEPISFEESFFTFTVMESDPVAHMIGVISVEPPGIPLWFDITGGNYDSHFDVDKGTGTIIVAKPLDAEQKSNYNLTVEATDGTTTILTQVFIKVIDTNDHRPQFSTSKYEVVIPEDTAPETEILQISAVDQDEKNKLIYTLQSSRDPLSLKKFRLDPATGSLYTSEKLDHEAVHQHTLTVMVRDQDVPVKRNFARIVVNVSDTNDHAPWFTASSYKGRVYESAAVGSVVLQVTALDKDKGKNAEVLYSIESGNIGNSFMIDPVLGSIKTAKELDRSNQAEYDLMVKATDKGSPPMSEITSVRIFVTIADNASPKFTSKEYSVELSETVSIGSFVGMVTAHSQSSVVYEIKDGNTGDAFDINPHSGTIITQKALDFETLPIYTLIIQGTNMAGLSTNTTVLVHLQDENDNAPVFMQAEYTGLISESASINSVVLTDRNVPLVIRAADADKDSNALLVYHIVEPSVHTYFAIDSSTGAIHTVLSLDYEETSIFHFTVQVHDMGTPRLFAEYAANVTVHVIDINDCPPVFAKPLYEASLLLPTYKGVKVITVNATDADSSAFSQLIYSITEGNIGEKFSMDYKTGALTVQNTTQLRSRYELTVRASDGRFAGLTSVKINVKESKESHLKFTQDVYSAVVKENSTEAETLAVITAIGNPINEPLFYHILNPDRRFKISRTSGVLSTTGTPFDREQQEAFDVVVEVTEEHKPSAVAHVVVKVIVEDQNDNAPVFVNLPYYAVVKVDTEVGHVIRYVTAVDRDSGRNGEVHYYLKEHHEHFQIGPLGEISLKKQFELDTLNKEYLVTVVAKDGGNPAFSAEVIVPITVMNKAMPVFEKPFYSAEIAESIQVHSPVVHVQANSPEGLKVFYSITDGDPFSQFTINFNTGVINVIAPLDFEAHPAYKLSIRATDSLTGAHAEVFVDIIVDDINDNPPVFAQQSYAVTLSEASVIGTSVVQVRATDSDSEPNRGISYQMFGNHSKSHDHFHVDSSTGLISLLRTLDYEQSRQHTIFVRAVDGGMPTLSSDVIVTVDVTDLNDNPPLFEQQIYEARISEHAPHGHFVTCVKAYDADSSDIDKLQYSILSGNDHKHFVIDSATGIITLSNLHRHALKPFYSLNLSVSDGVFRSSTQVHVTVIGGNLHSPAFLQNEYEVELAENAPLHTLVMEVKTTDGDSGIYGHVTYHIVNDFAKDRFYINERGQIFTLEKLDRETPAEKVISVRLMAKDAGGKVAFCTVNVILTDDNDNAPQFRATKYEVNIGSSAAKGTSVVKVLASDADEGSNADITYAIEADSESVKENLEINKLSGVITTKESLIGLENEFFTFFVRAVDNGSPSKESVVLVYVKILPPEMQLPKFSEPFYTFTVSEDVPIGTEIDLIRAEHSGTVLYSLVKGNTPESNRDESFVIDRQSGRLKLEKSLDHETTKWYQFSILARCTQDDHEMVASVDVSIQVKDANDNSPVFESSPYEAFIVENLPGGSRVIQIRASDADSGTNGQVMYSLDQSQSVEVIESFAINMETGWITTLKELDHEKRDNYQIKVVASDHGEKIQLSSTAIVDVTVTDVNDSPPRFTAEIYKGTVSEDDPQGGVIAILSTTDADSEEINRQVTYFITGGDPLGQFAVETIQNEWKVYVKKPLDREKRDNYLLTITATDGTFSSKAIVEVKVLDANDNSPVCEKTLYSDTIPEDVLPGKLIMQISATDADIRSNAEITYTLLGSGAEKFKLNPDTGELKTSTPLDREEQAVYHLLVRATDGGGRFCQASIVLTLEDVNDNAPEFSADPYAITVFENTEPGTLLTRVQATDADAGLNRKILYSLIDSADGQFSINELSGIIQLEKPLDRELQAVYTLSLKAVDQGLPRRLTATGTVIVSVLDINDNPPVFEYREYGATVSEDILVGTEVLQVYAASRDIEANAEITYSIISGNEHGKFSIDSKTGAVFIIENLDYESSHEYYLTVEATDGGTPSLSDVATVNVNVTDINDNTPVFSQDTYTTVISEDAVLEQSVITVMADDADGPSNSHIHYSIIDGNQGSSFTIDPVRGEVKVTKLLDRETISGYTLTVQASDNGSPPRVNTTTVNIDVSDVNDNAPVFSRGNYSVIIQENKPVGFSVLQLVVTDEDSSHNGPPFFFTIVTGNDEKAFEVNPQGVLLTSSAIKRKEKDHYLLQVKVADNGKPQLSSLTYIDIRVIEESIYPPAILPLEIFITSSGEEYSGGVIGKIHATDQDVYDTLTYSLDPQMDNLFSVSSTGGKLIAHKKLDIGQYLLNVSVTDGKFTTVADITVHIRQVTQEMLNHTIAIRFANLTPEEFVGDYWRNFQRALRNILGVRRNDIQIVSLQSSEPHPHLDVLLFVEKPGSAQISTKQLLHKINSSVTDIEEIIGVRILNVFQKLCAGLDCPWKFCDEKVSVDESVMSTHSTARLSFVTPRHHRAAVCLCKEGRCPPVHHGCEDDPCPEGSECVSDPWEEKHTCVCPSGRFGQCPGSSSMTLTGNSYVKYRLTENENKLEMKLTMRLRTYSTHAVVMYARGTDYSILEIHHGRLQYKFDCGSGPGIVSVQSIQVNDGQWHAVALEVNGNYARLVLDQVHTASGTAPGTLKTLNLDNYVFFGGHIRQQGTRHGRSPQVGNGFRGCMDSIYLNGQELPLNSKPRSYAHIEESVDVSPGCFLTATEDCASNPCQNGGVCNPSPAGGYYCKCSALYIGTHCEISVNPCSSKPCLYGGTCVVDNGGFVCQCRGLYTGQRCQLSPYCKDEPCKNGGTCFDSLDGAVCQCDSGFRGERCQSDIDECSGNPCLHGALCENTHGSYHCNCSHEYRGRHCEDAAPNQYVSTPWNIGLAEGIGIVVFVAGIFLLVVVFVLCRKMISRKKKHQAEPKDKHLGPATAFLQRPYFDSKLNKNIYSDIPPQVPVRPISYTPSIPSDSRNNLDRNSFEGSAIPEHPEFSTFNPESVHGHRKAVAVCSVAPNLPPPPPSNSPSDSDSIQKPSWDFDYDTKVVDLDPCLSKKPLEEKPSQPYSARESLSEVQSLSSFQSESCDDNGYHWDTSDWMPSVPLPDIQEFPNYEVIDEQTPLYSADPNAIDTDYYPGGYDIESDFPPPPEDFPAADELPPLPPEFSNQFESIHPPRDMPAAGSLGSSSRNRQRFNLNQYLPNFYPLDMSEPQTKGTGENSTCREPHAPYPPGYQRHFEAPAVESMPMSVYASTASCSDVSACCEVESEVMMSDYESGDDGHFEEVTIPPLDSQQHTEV
UniProt P28676, sequence (P28676 whole entry, looked up): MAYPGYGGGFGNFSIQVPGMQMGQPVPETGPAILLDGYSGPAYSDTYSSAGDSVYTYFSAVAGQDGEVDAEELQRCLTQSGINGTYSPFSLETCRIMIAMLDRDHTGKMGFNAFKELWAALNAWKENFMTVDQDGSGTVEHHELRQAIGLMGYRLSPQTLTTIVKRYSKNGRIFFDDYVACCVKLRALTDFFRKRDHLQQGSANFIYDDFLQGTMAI

FAT1 (UniProt Q14517): the log2 fold change is 0.022 in assay [1]; 0.32 in assay [2]; 0.025 with volasertib; -0.344 in assay [3]; 0.001 in assay [4]; -0.036 in assay [5]. Besides, the log2 fold change in the assay with sotrastaurin is -0.333; with alvocidib, -0.14; with Tubastatin A it was 0.18; in assay [6], 0; with encorafenib, 0.029; in assay [7], 0.047. For the same target, the log2 fold change in assay [8] was 0.094.
Take EIF3I (UniProt Q5TFK1): the log2 fold change is 0.147 in assay [1]; -0.112 in the assay with volasertib; -0.048 in assay [4]; 0.044 in assay [5]; 0.053 with alvocidib; 0.159 in the assay with alisertib. Moreover, the figures for the log2 fold change (in [8]; in the assay with gefitinib) were 0.613 and 0.233, respectively.
Turning to FAM53B (UniProt Q14153), the log2 fold change is 0.046 with vemurafenib; 0.009 with barasertib; 0.071 in assay [2]; 0.059 in assay [3]; -0.096 in assay [4]; 0.13 in assay [5]. Also, the log2 fold change is 0.096 with saracatinib; -0.149 in the assay with sotrastaurin; -0.125 with alvocidib; 0.473 (active) with Tubastatin A; 0.098 in assay [6]; 0.025 in the assay with defactinib. The log2 fold change in assay [9] is -0.064; with encorafenib, 0.019; in assay [7], -0.1; in the assay with alisertib, -0.04; with gefitinib, -0.075.
As to EWSR1 (UniProt H7BY36), the log2 fold change was -0.035 in the assay with vemurafenib; -0.055 with barasertib; 0.095 in [2]; -0.046 in assay [3]; -0.056 in [4]; -0.043 in assay [5]. The log2 fold change with saracatinib is 0.024; in the assay with sotrastaurin it was -0.02; in the assay with alvocidib, 0.206; in the assay with Tubastatin A it was 0.179; with defactinib, 0.14; in assay [9], 0.037. Besides, the log2 fold change in the assay with encorafenib was 0.063; in [7] it was -0.061.
In the case of GCA (UniProt P28676), the log2 fold change in assay [1] is 0.124; with volasertib, -0.048; in assay [4], -0.139; in [5] it was 0.168; with alvocidib, -0.016; in assay [6] it was -0.035. The log2 fold change was -0.038 with alisertib, -0.253 in assay [8] and -0.197 with gefitinib.
With EIF2B5, A0A3B3ITK8, the log2 fold change in [1] is -0.071; in the assay with volasertib, 0.081; in the assay with alisertib it was -0.014; in [8], -0.03; with gefitinib, -0.08.
On to DYRK1A isoform 2 (UniProt Q13627), for which the log2 fold change was 0.006 with barasertib; 0.308 in assay [3]; 0.085 in [4]; 0.221 in [5]; 0.033 with sotrastaurin; 0.225 with alvocidib. Further, the log2 fold change with Tubastatin A was 0.023; in [6] it was 0.148.
Consider GC isoform 3 (UniProt P02774), for which the log2 fold change with vemurafenib was -0.008; in assay [2], 0.022; in [3] it was -0.27; in assay [4], 0.146; in assay [5], -0.12; in the assay with saracatinib, -0.02. In addition, the log2 fold change is 0.043 with sotrastaurin; 0.105 with alvocidib; 0.087 with Tubastatin A; -0.003 with defactinib; 0.244 in [9]; -0.018 with encorafenib. Also, the log2 fold change in assay [7] was -0.049.
Turning to GAPVD1 (UniProt Q14C86), the log2 fold change was 0.116 in assay [1], 0.078 with barasertib, -0.305 with volasertib and 0.071 in assay [8].
In the case of FBRSL1, A0A3B3IRR3, the log2 fold change with vemurafenib was 0.132; with barasertib it was 0.055; in [2], 0.069; in [3] it was 0.085; in assay [4], 0; in assay [5] it was -0.061. The log2 fold change with saracatinib is -0.028; in the assay with sotrastaurin, -0.039; with alvocidib, -0.051; in the assay with Tubastatin A, -0.004; in [6], -0.074; with defactinib, -0.002. For the same target, the log2 fold change is 0.008 in assay [9]; 0.021 in the assay with encorafenib; -0.03 in assay [7]; -0.018 in the assay with alisertib; 0.014 with gefitinib.
EXO5 (UniProt Q9H790): the log2 fold change with barasertib is 0.111; in [3], -0.022; with sotrastaurin, 0.128; with Tubastatin A it was 0.018; in assay [6] it was 0.068.
Consider FAM76B (UniProt Q5HYJ3), for which the log2 fold change with vemurafenib is 0.048; in assay [1], -0.005; in assay [2], 0.04; with volasertib, 0.005; in assay [3], -0.008; in assay [4] it was 0.025. The log2 fold change was 0.007 in assay [5]; -0.003 with saracatinib; 0.027 with sotrastaurin; -0.019 with alvocidib; 0.012 with Tubastatin A; 0.068 in assay [6]. In addition, the log2 fold change is 0.076 with defactinib; -0.002 in assay [9]; 0.013 with encorafenib; -0.146 in [7]; -0.02 with alisertib; 0.016 in assay [8]. Also, the log2 fold change in the assay with gefitinib was -0.018.
Turning to GBA2 (UniProt Q9HCG7), the log2 fold change in assay [1] is 0.12; with barasertib, -0.01; in assay [2], 0.099; in the assay with volasertib, -0.21; in assay [3], 0; in [4], -0.076. Further, the log2 fold change was 0.025 in [5]; 0.033 with saracatinib; 0.001 with sotrastaurin; -0.046 with alvocidib; -0.032 with Tubastatin A; 0.073 in assay [6]. For the same target, the log2 fold change in [9] was -0.098; with encorafenib it was -0.052; in [7], 0.079; in the assay with alisertib, -0.004; in assay [8] it was 0.013; with gefitinib it was 0.2.
